Assay results: PubChem BioAssay (NCI)
This is part of a sample that, as a whole, favours compounds with a hit. Of some 79,000 tested, about 15% had one in any assay. A number with no mark means an inactive call. Rule as the data show it: active = growth inhibition above about 70%; inactive = the rest.

experiment: NCI Yeast Anticancer Drug Screen. Data for the rad50 strain (AID 155);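 also: 0% = growth of vehicle-only cultures of the same strain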; details: S. cerevisiae rad50 strain growth inhibition; at 50.0 µM; stronger effect = higher value
In short: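 Readout: growth inhibition relative to vehicle-treated cultures. Compound exposure was carried out in a genetically defined yeast strain deficient in DNA damage repair.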

| Structure (SMILES) | growth inhibition [%] |
| --- | --- |
| CN(C)c1ccccc1C(=O)NNC(=S)Nc1ccccc1 | 20.9 |
| COc1cccc2c1C(=O)c1c(C)c(C)c(C)c(C)c1-2 | 3.3 |
| C#CC(OC(=O)NC(C(=O)OC)C(C)C)(c1ccccc1)c1ccccc1 (stereo not given) | 31.1 |
| CC(=O)[C@@]1(O)CC[C@H]2[C@@H]3C[C@H](C)C4=CC(=O)C=C[C@]4(C)[C@@]3(F)[C@@H](O)C[C@@]21C | -24.1 |
| N#CC1(c2ccccc2)C(c2ccccc2)CC(O)(c2ccccc2)C(C(=O)c2ccccc2)C1c1ccccc1 (stereo not given) | 19.9 |
| c1ccc(-c2cc(-c3ccccc3)n(-c3ccccc3)c2-c2ccccc2)cc1 | 8.45 |
| NC(=S)N/N=C1/CC(=O)N(c2ccccc2)C1c1ccccc1 (stereo not given) | 32.6 |
| CCCCC(CC)COCCC(=O)O (stereo not given) | -9.55 |
| COc1cc(OC)c2c(=O)cc(-c3ccc(OC)c(OC)c3OC)oc2c1 | -31.8 |
| O=c1oc2nc(-c3ccccc3)[nH]c(=O)c2c2c1CCCC2 | -8.5 |
| O=c1c2ccccc2nc(-c2ccccc2Cl)n1NCC1(O)OCC(O)C(O)C1O (stereo not given) | 12 |
| COC(=O)C(=O)C1CSC2=C(CS(=O)(=O)c3ccccc32)C1=O (stereo not given) | -4.55 |
| Cc1cc(=O)oc2c(C)c3oc4c(c3cc12)CN(C)CC4 | 26.9 |
| COc1ccccc1Nc1nc(NNC(=O)Cc2ccccc2)nc(NNC(=O)c2ccncc2)n1 | 27.4 |
| CCOCCOCCOC(=O)c1ccccc1O | -6.75 |
| CCOC(OCC)/C(C)=N/N(C)C | 5.05 |
| Nc1cccc(N)n1 | 7.65 |
| C=C(C(=C)N1N=NC2C3CCC(C3)C21)N1N=NC2C3CCC(C3)C21 (stereo not given) | -5.9 |
| O=C(O)CCCC(=O)c1ccccc1 | 5 |
| CC(C)C1CCC(=O)CC1 | 9.9 |

| Structure (SMILES) | growth inhibition [%] |
| --- | --- |
| O=[N+]([O-])c1cccc(NC(c2ccccc2)S(=O)(=O)O)c1 (stereo not given) | -5.15 |
| O=c1oc2ccccc2c(O)c1[N+](=O)[O-] | 10.6 |
| CC(C)=NOCCC#N | 22.5 |
| O=C(O)CCCCCC1=CCCCC1 | 11.9 |
| CCCNc1ccc2c(c1)C(O)c1ccccc1-2 (stereo not given) | -4.65 |
| C/C=C/c1cc(C=O)cc(OC)c1O | 0.15 |
| CCOC(=O)Cc1csc2[n+]1C(=O)/C(=C/c1cccc(OC)c1O)S2 | 45.1 |
| Cc1nc(N)nc(-c2ccccc2)c1N=Nc1ccccc1Br | 5.55 |
| COc1ccc(NC(=O)Oc2ccc3c(C)cc(=O)oc3c2)c(OC)c1 (tested in a mixture with another compound) | -3.7 |
| CC(=O)OCCOc1ccccc1Cl | 2.75 |
| CCCc1c(-c2ccccc2)nc(N)nc1-c1nc(N)nc(-c2ccccc2)c1CCC | -1.75 |
| CCNC(=O)C1CCN(Cc2c[nH]c3ccccc23)CC1 | -19.4 |
| O=C(O)c1ccc(C(=O)Nc2cccc3ccccc23)c(C(=O)O)c1 | -6.9 |
| COc1c2c(cc3occ(-c4ccc(CC=C(C)C)cc4)c(=O)c13)OC(C)(C)C=C2 | -3.8 |
| CCOc1ccc(/C(O)=C/c2nc3ccccc3nc2/C=C(\O)c2ccc(OCC)cc2)cc1 | -2.1 |
| Cc1ccccc1NC(=O)C(=O)Cc1nc2ccccc2s1 | 14.8 |
| O=C(Nc1cc([N+](=O)[O-])ccc1Cl)c1ccc(F)cc1 | 13.2 |
| CC(=O)NC(C=O)C(O)C(O)C(O)CO (stereo not given) | -29.4 |
| O=C(O)c1nc2ccccc2c(=O)[nH]1 | -3.4 |
| CCCCCCCCN(C)/N=N/c1nc[nH]c1C(N)=O | 20.7 |

experiment: NCI Yeast Anticancer Drug Screen. Data for the mec2-1 strain (AID 157); details: S. cerevisiae mec2-1 strain, at 50.0 µM, stronger effect = higher value
In short: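 Test agents were screened against the mec2-1 yeast strain, with defined DNA repair or cell cycle alteration. Growth was scored as inhibition against vehicle-only controls.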

| Structure (SMILES) | growth inhibition [%] |
| --- | --- |
| CN(C)c1ccccc1C(=O)NNC(=S)Nc1ccccc1 | -1.75 |
| COc1cccc2c1C(=O)c1c(C)c(C)c(C)c(C)c1-2 | 6 |
| C#CC(OC(=O)NC(C(=O)OC)C(C)C)(c1ccccc1)c1ccccc1 (stereo not given) | -10.3 |
| CC(=O)[C@@]1(O)CC[C@H]2[C@@H]3C[C@H](C)C4=CC(=O)C=C[C@]4(C)[C@@]3(F)[C@@H](O)C[C@@]21C | 9.65 |
| N#CC1(c2ccccc2)C(c2ccccc2)CC(O)(c2ccccc2)C(C(=O)c2ccccc2)C1c1ccccc1 (stereo not given) | 4.75 |
| c1ccc(-c2cc(-c3ccccc3)n(-c3ccccc3)c2-c2ccccc2)cc1 | 5.85 |
| NC(=S)N/N=C1/CC(=O)N(c2ccccc2)C1c1ccccc1 (stereo not given) | 13.2 |
| CCCCC(CC)COCCC(=O)O (stereo not given) | -8.55 |
| COc1cc(OC)c2c(=O)cc(-c3ccc(OC)c(OC)c3OC)oc2c1 | -23.6 |
| O=c1oc2nc(-c3ccccc3)[nH]c(=O)c2c2c1CCCC2 | -7.15 |
| O=c1c2ccccc2nc(-c2ccccc2Cl)n1NCC1(O)OCC(O)C(O)C1O (stereo not given) | 5.2 |
| COC(=O)C(=O)C1CSC2=C(CS(=O)(=O)c3ccccc32)C1=O (stereo not given) | -9.5 |
| Cc1cc(=O)oc2c(C)c3oc4c(c3cc12)CN(C)CC4 | 10.9 |
| COc1ccccc1Nc1nc(NNC(=O)Cc2ccccc2)nc(NNC(=O)c2ccncc2)n1 | 36.2 |
| CCOCCOCCOC(=O)c1ccccc1O | 1.45 |
| CCOC(OCC)/C(C)=N/N(C)C | 8.95 |
| Nc1cccc(N)n1 | -12.2 |
| C=C(C(=C)N1N=NC2C3CCC(C3)C21)N1N=NC2C3CCC(C3)C21 (stereo not given) | -15.9 |
| O=C(O)CCCC(=O)c1ccccc1 | -8.65 |
| CC(C)C1CCC(=O)CC1 | 0.35 |

| Structure (SMILES) | growth inhibition [%] |
| --- | --- |
| O=[N+]([O-])c1cccc(NC(c2ccccc2)S(=O)(=O)O)c1 (stereo not given) | -18.6 |
| O=c1oc2ccccc2c(O)c1[N+](=O)[O-] | -11.2 |
| CC(C)=NOCCC#N | -0.05 |
| O=C(O)CCCCCC1=CCCCC1 | 33.2 |
| CCCNc1ccc2c(c1)C(O)c1ccccc1-2 (stereo not given) | -5.1 |
| C/C=C/c1cc(C=O)cc(OC)c1O | -8.1 |
| CCOC(=O)Cc1csc2[n+]1C(=O)/C(=C/c1cccc(OC)c1O)S2 | 9.8 |
| Cc1nc(N)nc(-c2ccccc2)c1N=Nc1ccccc1Br | 0.15 |
| COc1ccc(NC(=O)Oc2ccc3c(C)cc(=O)oc3c2)c(OC)c1 (tested in a mixture with another compound) | -6.2 |
| CC(=O)OCCOc1ccccc1Cl | -5.8 |
| CCCc1c(-c2ccccc2)nc(N)nc1-c1nc(N)nc(-c2ccccc2)c1CCC | -10.7 |
| CCNC(=O)C1CCN(Cc2c[nH]c3ccccc23)CC1 | 0.1 |
| O=C(O)c1ccc(C(=O)Nc2cccc3ccccc23)c(C(=O)O)c1 | 8.4 |
| COc1c2c(cc3occ(-c4ccc(CC=C(C)C)cc4)c(=O)c13)OC(C)(C)C=C2 | -11.6 |
| CCOc1ccc(/C(O)=C/c2nc3ccccc3nc2/C=C(\O)c2ccc(OCC)cc2)cc1 | -13.7 |
| Cc1ccccc1NC(=O)C(=O)Cc1nc2ccccc2s1 | -8.7 |
| O=C(Nc1cc([N+](=O)[O-])ccc1Cl)c1ccc(F)cc1 | 6.4 |
| CC(=O)NC(C=O)C(O)C(O)C(O)CO (stereo not given) | -24.8 |
| O=C(O)c1nc2ccccc2c(=O)[nH]1 | -4.25 |
| CCCCCCCCN(C)/N=N/c1nc[nH]c1C(N)=O | -4.7 |
